# Measured values reported in PubChem BioAssay AID1347416 (National Center for Advancing Translational Sciences (NCATS), 2020).
# The campaign covered roughly 4,100 compounds. About 1,600 (39%) were called active. Inconclusive results (about 25%) are left out. The list shows a part of the results. Unmarked numbers belong to inactive results. Calls follow the shape of the dose curve; as a rule, active = well fitted inhibition curve with a large enough effect; inconclusive = small, poorly fitted or top-dose-only effect; inactive = no such curve, though single readings can be large or run the other way.
# Experiment: qHTS Validation assay for Inhibitors of Plasmodium falciparum Dd2 growth in vitro; also: nearly all actives have a fitted effect of over 70% in size
# Conditions: P. falciparum Dd2 in RBCs, SYBR Green growth, 72 h; series mostly up to 28.7 µM; activity change, negative = inhibition: at the top concentration
# From the text: Malaria, a parasitic disease spread to humans through the bite of a Plasmodium infected Anopheles mosquito, continues to be a global health burden affecting millions of people, with an estimated 228 million cases and 405,000 deaths in 2018. Concerns about safety and limitations of current antimalarial treatments strongly emphasize the need to develop new therapeutic options. The scarce number of chemotypes and validated drug targets with efficacy against the liver stage, have hindered development of new antimalarials. To address this, a chemoprophylactic drug discovery effort was conducted through a combined phenotypic high-throughput asexual blood stage and liver stage screen, providing a robust foundation to identify liver-stage active lead chemotypes. Compounds were initially screened against Plasmodium falciparum Dd2 strain parasites using a in vitro SYBRGreen-1 based 72 hr proliferation assay to identify novel chemotypes to advance to liver stage assays. NIH/NCATS Early Translation Branch Assay Submitter (PI): Anton Simeonov Ph.D.
# […] Assay Protocol: PROTOCOL TABLE (as described by Inglese et al., 2007) SEQUENCE No. (e.g., 1, 2, 3, etc.); PARAMETER (e.g., Cells, Incubation, Reagent, etc.); VALUE; DESCRIPTION SEQUENCE, Parameter, Description 1; Reagent; 3 uL complete malaria growth medium, 1536 TC treated Black clear bottom plate 2; Controls; 23 nL positive control artesunate (300 nM final) to column 1; Neutral control DMSO to columns 2-4 3; Compound; 23 nL of compounds in dose response concentration (29 uM to 0.5 nM final) 4; Reagent; 5 uL malaria infected red blood cells (2.5% hematocrit final, 0.3% parasitemia 5; Time; 72 hours at 37C (5% O2, 5% CO2, 90% N2; 95% Rh) 6; Reagent; 2 uL lysis buffer/SYBRGreen-1, 25 sec shake immediately following dispense 7; Time; ~16 hours at 37C (5% O2, 5% CO2, 90% N2; 95% Rh) 8; Detector; EnVision (PerkinElmer) bottom read at 485/14nm excitation and 535/25 nm emission NOTES (numbers refer to sequence above): 1; Complete Malaria Growth Media: 1X RPMI-1640 w/L-glutamine, 5.5g/L Albumax II, 367 uM Hypoxanthine, 25 mM HEPES, 0.25% Sodium Bicarbonate, 35 uM Gentamicin sulfate 2; Controls were added using the Kalypsis Pintool (Wako USA) equipped with 1536 pinhead 3; Compounds were added in a 7-point, titration with a high final concentration of 29 uM by Pintool from seven inter-plate titrations of library plates and two DMSO control plates at the beginning and end (see Yasgar et al., 2008). 4; Red blood cells infected with Plasmodium falciparum Dd2 parasites were used. 6; Lysis buffer: 20 mM Tris-HCl, 10 mM EDTA, 0.16% Saponin, 1.6% Triton-X, 10X SYBR Green. REFERENCE: Inglese J, Shamu CE, Guy RK. 2007. Reporting data from high-throughput screening of small-molecule libraries. Nat Chem Biol. doi:10.1038/nchembio0807-438 Yasgar A, Shinn P, Jadhav A, Auld D, Michael S, Zheng W, Austin CP, Inglese J, Simeonov A. 2008. Compound Management for Quantitative High-Throughput Screening. J Lab Autom 13:79-89. doi:10.1016/j.jala.2007.12.004
# % is scaled to controls: 0 for no effect and ±100 for the full control effect; potency is read from the fitted curve at half-maximal effect.
Compound,"activity change, negative = inhibition",Potency
CC(C)c1ccc(O)c(CN2CCN(c3ccccc3)CC2)c1,–,1.33 µM (active)
COc1ccc2ccc(O)c(CN3CC=C(c4ccccc4)CC3)c2c1,–,8.41 µM (active)
O=C1NC2(CCCN(Cc3ccccn3)C2)COc2ccccc21 (centres undefined),–,4.85 µM (active)
Cc1nc2c(=O)n(C)c(=O)nc-2n(C)n1,–,0.422 µM (active)
CC(NCc1ccc(Cl)cc1Cl)C(O)c1ccccc1 (centres undefined),–,4.73 µM (active)
Cc1ccc(O)c(CN2CCN(c3ccccc3)CC2)c1,–,2.99 µM (active)
CCC(CC)c1cc([C@H]2CN3CC[C@H]2C[C@@H]3CNC(=O)c2ccc(C)cc2)nc(-c2ccncc2)n1,–,10.6 µM (active)
COc1ccc(OC)c(S(=O)(=O)NC[C@H]2C[C@@H]3CCN2C[C@@H]3c2cc(-c3ccc(F)cc3)nn2C)c1,–,6.68 µM (active)
CN1Cc2ccccc2-n2ccnc2C12CCN(C(=O)c1cccc(C(F)(F)F)c1)CC2,-8.82%,–
Cn1nccc1CN1CCC2(CC1)C(=O)Nc1ccccc12,-13.6% [at 43.1 µM],–
COC(=O)C1=C(c2ccc(-c3ccccc3)c(F)c2)C[C@@H]2CC[C@H]1N2C(=O)NCc1cccc2ccccc12,–,10.6 µM (active)
CC(C)N1CC=C(c2c[nH]c3ccccc23)CC1,–,10.6 µM (active)
Oc1ccc(Br)cc1CN1CCN(c2ccccc2)CC1,–,2.11 µM (active)
Cc1noc(C)c1Cc1ccc(C(=O)N2[C@H]3CC[C@@H]2c2cnc(-c4ccccc4)nc2C3)o1,–,9.44 µM (active)
COc1ccc(CN2CCCC(C(=O)c3ccc(Cl)cc3)C2)c(O)c1 (centres undefined),–,0.531 µM (active)
COc1cccc(CC(=O)N2[C@H]3CC[C@@H]2c2cnc(-c4ccc(F)cc4)nc2C3)c1,-7.05%,–
CCCCCSc1cc(O)c(C(CNC)C(C)C)cc1OC (centres undefined),–,0.168 µM (active)
COc1cc2c(cc1OCc1ccccc1)N(C(=O)c1cc3ccccc3[nH]1)CC21CCN(C)CC1,–,0.944 µM (active)
COc1ccc(-c2cn(C[C@H]3C[C@@H]4CCN3C[C@@H]4C(=O)NCc3ccccc3)nn2)cc1,-16.3% [at 43.1 µM],–
Cc1ccc(CN2C3CCCC2CC(NC(=O)Nc2cccc(F)c2)C3)cc1 (centres undefined),–,10.6 µM (active)
COc1cc2c(cc1OCc1ccccc1)N([S+](=O)([O-])c1cccnc1)CC21CCN(C)CC1,–,10.6 µM (active)
CCC1(OC(=O)CN)C(=O)OCc2c1cc1n(c2=O)Cc2cc3ccccc3nc2-1 (centres undefined),–,6.68 µM (active)
COc1cc2c(cc1Oc1ccccc1)NC(=O)C21CCN(c2cnccn2)CC1,–,2.17 µM (active)
CCC(CC)c1cc([C@H]2CN3CC[C@H]2C[C@@H]3CNC(=O)NCc2ccccc2)nc(-c2ccncc2)n1,–,4.22 µM (active)
COc1cc2c(cc1OC1CCCC1)NC(=O)C21CCN(c2cnccn2)CC1,–,7.69 µM (active)

Compound,"activity change, negative = inhibition",Potency
C#C[C@H]1CN2CC[C@H]1C[C@@H]2CNCc1ccc(F)c(F)c1,–,13.7 µM (active)
C=CC1CN2CCC1CC2C(OC(C)=O)c1ccnc2ccc(OC)cc12 (centres undefined),–,1.68 µM (active)
COc1cc2c(cc1OCC1CC1)NC(=O)C21CCN(C(=O)c2cccnc2)CC1,44.2% [at 43.1 µM],–
CC(C)(C)c1ccc(NC(=O)OC[C@H]2C[C@@H]3CCN2C[C@@H]3c2cc(C3CCCC3)nc(-c3ccncc3)n2)cc1,–,2.11 µM (active)
Cc1cc(O)c(CN2CC=C(c3ccccc3)CC2)cc1C(C)C,–,0.335 µM (active)
CC(C)[C@@]1(NC(=O)[C@@H]2C[C@@H]3c4cccc5[nH]cc(c45)C[C@H]3N(C)C2)O[C@@]2(O)[C@@H]3CCCN3C(=O)[C@H](Cc3ccccc3)N2C1=O,–,2.37 µM (active)
Cc1ccccc1CN1C(=O)CN=C(c2ccccc2)c2cc(Cl)ccc21,–,16.8 µM (active)
O[C@H]1[C@H](NCC2CCCC2)[C@@H](c2ccccc2)C[C@H]1O,–,6.11 µM (active)
CNC(=O)Oc1cccc(-c2cn3cc(OC(=O)NC)ccc3n2)c1,-2.9%,–
CCc1ccc(CN2CCN(Cc3cc(Br)ccc3O)CC2)cc1,–,2.11 µM (active)
CCC(CC)c1cc([C@H]2CN3CC[C@H]2C[C@@H]3CNS(=O)(=O)c2cccs2)nc(-c2ccncc2)n1,–,2.37 µM (active)
COc1cc2c(cc1Oc1ccccc1)NC(=O)C21CCN(C(=O)c2ccccc2)CC1,9.16% [at 43.1 µM],–
Oc1cc2c(cc1CN1CCN(c3ccccc3)CC1)CCC2,–,3.35 µM (active)
CN1CCN(C[C@H]2CN3CC[C@H]2C[C@@H]3CNS(=O)(=O)c2ccccc2)CC1,0% [at 43.1 µM],–
COC1C(=O)N(c2cccc(F)c2)C12CCNCC2 (centres undefined),–,10.6 µM (active)
COc1ccc(-c2cc([C@H]3CN4CC[C@H]3C[C@@H]4CNC(=O)NC3CCCCC3)n(C)n2)cc1,–,1.88 µM (active)
O=C(c1cc(C(=O)NCc2ccccc2)c(=O)n(Cc2ccccc2)c1)c1cc(Br)ccc1O,–,4.73 µM (active)
COc1cccc([C@@H]2CCN(Cc3[nH]c4ccccc4c3C)C[C@H]2O)c1,–,1.5 µM (active)
COc1ccc(NC(=O)OC[C@H]2C[C@@H]3CCN2C[C@@H]3c2cc(C3CCCC3)nc(-c3ccncc3)n2)cc1,–,4.22 µM (active)
COC(=O)C1=C(c2ccc(OC)c(OC)c2)C[C@@H]2CC[C@H]1N2C(=O)NCc1cccc2ccccc12,–,3.35 µM (active)
Cn1nc(C2CCCCC2)cc1[C@H]1CN2CC[C@H]1C[C@@H]2CNC(=O)c1cccs1,–,13.7 µM (active)
COc1cc2c(cc1OCc1ccccc1)NC(=O)C21CCN(c2ccccn2)CC1,–,15.3 µM (active)
N#Cc1nn(-c2c(Cl)cc(C(F)(F)F)cc2Cl)c(N)c1S(=O)C(F)(F)F (centres undefined),–,9.44 µM (active)
COc1ccccc1N1CCN(Cc2cc(C)c(C)cc2O)CC1,–,0.376 µM (active)
